PubChem BioAssay
The source made the active and inactive calls.

Experiments:
[1] = system: Human papillomavirus type 1a protein E7 (residues 44-93); experiment: HPV1a E7 fragment binders on microarrays, primary screen, biochemical, small-molecule microarray, residues 44-93, 635 nm fluorescence (AID 1108); conditions: small-molecule microarray binding, fluorescence 635 nm; higher = more signal;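 note: E7 fragment applied at 1 µg/mL in TBST for 1 h at 4 C; score combines spot fluorescence with its signal to noise ratio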
[2] = modulators of HCV replicon luciferase signal, primary screen, HCV replication inhibitor project, Huh7 cells, luciferase reporter (AID 1109); conditions: 48 h, higher = more signal;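 note: huh7 hepatoma cells harbouring a luciferase neomycin HCV replicon reporter; luciferase luminescence as measure of HCV replicon replication; test concentration not given here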
[3] = target: Left-right determination factor 2 (Homo sapiens) (UniProt O00292); experiment: LEFTY2 binders on small-molecule microarrays, primary screen, biochemical, small-molecule microarray, 635 nm fluorescence scan (AID 1110); conditions: LEFTY2 binding, higher = more signal
Chain of Left-right determination factor 2 (Homo sapiens) (O00292 whole entry, looked up): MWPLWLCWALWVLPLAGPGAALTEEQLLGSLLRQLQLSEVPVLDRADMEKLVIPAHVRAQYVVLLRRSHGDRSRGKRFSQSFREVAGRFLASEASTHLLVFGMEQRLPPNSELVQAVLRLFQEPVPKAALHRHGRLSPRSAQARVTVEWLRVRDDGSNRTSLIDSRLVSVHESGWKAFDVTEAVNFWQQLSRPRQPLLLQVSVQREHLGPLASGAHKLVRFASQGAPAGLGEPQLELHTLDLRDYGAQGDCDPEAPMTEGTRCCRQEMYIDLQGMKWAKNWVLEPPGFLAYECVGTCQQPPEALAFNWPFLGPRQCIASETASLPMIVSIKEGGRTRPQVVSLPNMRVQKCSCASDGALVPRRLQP

[4] = target: Calmodulin-1 (Homo sapiens) (UniProt P0DP23); experiment: CALM1 binders on microarrays, EGTA buffer, profiling panel, biochemical, small-molecule microarray, Cy5-labelled CALM1 (AID 1111); conditions: Cy5-CALM1 binding fluorescence, higher = more signal;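 note: labelled calmodulin applied in Tris saline Tween buffer holding calcium plus EGTA and DTT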
[5] = target: Calmodulin-1 (Homo sapiens) (UniProt P0DP23); experiment: calcium-bound CALM1 binders on microarrays, profiling panel, artefact control for SMM control-protein annotation, biochemical, small-molecule microarray, Cy5-labelled CALM1, plus calcium (AID 1112); conditions: Cy5-CALM1 binding fluorescence, higher = more signal;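 note: score merges spot fluorescence with signal to noise from triplicate slides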
[6] = small-molecule microarray binders of probe aWnt5a, primary screen, biochemical, biotinylated probe, 635/667 nm fluorescence (AID 1113); conditions: higher = more signal;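 note: score merges 667 nm fluorescence intensity with signal-to-noise per printed feature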
[7] = small-molecule microarray binders of probe aShh, primary screen, biochemical, biotinylated probe, 635/667 nm fluorescence (AID 1114); conditions: higher = more signal;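 note: probe is biotin-labelled aShh protein from a stem cell growth factor screen; measures binding of labelled protein to compounds printed on the slide; score merges feature fluorescence at 667 nm with signal-to-noise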
[8] = small-molecule microarray binders of probe aNog, primary screen, biochemical, biotinylated probe, 635/667 nm fluorescence (AID 1115); conditions: higher = more signal;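 note: probe is biotinylated aNog protein used at 0.15 µg/mL for 1 h at 4 C; z-score combines 667 nm fluorescence of each spot with its signal to noise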
[9] = target: Torsin-1A-interacting protein 1 (Homo sapiens) (UniProt Q5JTV8); experiment: LAP1 binders from COS7 cell lysate, primary screen, small-molecule microarray, 635/667 nm fluorescence (AID 1116); conditions: COS7-hLAP1 lysate binding, 635 nm fluorescence, higher = more signal
Chain of Torsin-1A-interacting protein 1 (Homo sapiens) (Q5JTV8 whole entry, looked up): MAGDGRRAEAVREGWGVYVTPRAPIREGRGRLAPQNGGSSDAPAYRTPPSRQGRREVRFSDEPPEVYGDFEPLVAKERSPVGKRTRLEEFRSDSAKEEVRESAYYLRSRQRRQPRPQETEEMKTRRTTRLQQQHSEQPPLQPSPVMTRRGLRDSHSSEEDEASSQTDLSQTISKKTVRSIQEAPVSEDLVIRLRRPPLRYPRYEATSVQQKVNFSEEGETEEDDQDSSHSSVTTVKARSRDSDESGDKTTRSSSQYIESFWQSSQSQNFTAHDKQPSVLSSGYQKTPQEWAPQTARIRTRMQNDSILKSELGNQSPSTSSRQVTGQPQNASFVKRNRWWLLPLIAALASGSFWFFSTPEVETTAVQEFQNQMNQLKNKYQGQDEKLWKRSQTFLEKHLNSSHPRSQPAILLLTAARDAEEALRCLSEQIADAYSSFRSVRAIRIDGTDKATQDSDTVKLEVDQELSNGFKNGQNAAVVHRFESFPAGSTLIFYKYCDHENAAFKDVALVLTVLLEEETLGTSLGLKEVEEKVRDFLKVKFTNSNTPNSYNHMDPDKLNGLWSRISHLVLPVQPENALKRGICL

[10] = target: Alpha-bungarotoxin (Bungarus multicinctus) (UniProt P60615); experiment: alpha-bungarotoxin binders on microarray, profiling panel, artefact control for SMM control protein annotation, biochemical, small-molecule microarray, Alexa647 label, 635/667 nm fluorescence (AID 1117); conditions: alpha-BTX-A647 binding fluorescence, higher = more signal
Chain of Alpha-bungarotoxin (Bungarus multicinctus) (P60615 whole entry, looked up): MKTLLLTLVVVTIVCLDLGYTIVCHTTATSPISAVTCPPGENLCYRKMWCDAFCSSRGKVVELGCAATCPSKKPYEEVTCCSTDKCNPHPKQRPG

Albumin (Bos taurus) = Albumin (Bos taurus) (UniProt P02769); experiment: bovine serum albumin binders on microarray, profiling panel, artefact control for SMM control protein annotation, biochemical, small-molecule microarray, Alexa647 label, 635/667 nm fluorescence (AID 1118); conditions: BSA-A647 binding, fluorescence 635 nm, higher = more signal;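 note: score merges 667 nm emission intensity and signal-to-noise per printed compound spot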
Chain of Albumin (Bos taurus) (P02769 whole entry, looked up): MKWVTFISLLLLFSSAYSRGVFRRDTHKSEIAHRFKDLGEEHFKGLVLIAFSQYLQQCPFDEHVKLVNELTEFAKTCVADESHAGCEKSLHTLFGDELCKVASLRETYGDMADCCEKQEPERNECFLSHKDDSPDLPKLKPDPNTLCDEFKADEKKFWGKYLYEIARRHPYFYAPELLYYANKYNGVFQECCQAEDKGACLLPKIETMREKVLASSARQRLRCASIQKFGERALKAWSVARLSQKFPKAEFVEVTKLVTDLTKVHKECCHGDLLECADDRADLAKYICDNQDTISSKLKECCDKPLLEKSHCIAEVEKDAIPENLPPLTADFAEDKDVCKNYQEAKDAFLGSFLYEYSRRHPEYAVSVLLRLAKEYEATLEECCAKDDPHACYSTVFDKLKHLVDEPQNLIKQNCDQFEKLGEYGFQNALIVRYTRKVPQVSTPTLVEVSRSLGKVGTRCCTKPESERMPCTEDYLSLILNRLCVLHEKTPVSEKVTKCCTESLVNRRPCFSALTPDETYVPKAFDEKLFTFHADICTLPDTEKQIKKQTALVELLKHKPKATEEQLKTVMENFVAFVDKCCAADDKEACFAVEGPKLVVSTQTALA

[11] = small-molecule microarray binders of probe aXIP, primary screen, biochemical, NeuroSMM set, 635/667 nm fluorescence (AID 1119); conditions: higher = more signal, called active from +8 up or from −8 down;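 note: probe is the protein aXip251-270 applied at 1 µg/mL to compound-printed slides; binding of probe to printed compounds measured as 667 nm fluorescence plus signal to noise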
[12] = small-molecule binders of probe aNOTCH3, primary screen, biochemical, small-molecule microarray, 635/667 nm fluorescence (AID 1120); conditions: higher = more signal;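 note: probe is a biotin-tagged antibody raised against NOTCH3 rather than NOTCH3 protein; score merges spot fluorescence near 667 nm with spot signal to noise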
[13] = small-molecule binders of probe aNOTCH2, primary screen, biochemical, small-molecule microarray, 635/667 nm fluorescence (AID 1121); conditions: higher = more signal;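 note: score merges feature fluorescence read at 667 nm with its signal to noise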
[14] = target: Carbonic anhydrase 2 (Homo sapiens) (UniProt P00918); experiment: CAII small-molecule binders, profiling panel, biochemical, small-molecule microarray, Alexa647-labelled CAII (AID 1122); conditions: CAII-A647 binding fluorescence, higher = more signal
[15] = COS7 lysate on small-molecule microarray, probe aHis, 635 nm (AID 1123); conditions: COS7 cell lysate, fluorescence, higher = more signal;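 note: z-score combines 667nm fluorescence intensity with signal-to-noise per printed compound spot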
[16] = compound binding in COS7 lysate, probe aLAP1, primary screen, cell lysate, small-molecule microarray (AID 1124); conditions: probe aLAP1, fluorescence, higher = more signal;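 note: lysate comes from COS7 cells expressing LAP1 and is applied at 0.3 µg/mL; score merges spot fluorescence near 667 nm with signal-to-noise over triplicate slides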
Sam68 (KHDRBS1) = experiment: Sam68 small-molecule binders, primary screen, biochemical, small-molecule microarray, 635 nm fluorescence (AID 1125); conditions: small-molecule microarray binding, higher = more signal;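 note: score merges 667 nm channel intensity with signal to noise over triplicate slides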
[17] = system: Chordin-like protein 2 (CHRDL2); experiment: CHRDL2 small-molecule binders, primary screen, biochemical, small-molecule microarray, 635 nm fluorescence (AID 1126); conditions: small-molecule microarray binding, fluorescence 635 nm; higher = more signal;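 note: printed compound slides probed with Chrdl2 protein at 4 µg/mL for 1 h at 4 C; score merges 667 nm emission intensity with signal to noise over three replicate slides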
[18] = target: Concanavalin-A (Canavalia ensiformis) (UniProt P02866); experiment: ConA small-molecule binders, primary screen, artefact control for SMM control protein annotation, biochemical, small-molecule microarray, Alexa647 label, 635 nm (AID 1127); conditions: ConA-A647 binding fluorescence, higher = more signal;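 note: z combines 667 nm emission intensity with signal-to-noise across three replicate slides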
Chain of Concanavalin-A (Canavalia ensiformis) (P02866 whole entry, looked up): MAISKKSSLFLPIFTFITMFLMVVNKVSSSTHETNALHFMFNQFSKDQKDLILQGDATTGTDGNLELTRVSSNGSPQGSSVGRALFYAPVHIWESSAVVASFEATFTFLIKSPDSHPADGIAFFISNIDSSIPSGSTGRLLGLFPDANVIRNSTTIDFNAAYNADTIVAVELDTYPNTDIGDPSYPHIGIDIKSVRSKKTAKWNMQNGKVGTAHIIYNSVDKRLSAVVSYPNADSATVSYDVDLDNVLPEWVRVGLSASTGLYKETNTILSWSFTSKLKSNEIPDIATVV

SMILES	composite z-score [1]	z-score [2]	composite z-score [3]	composite z-score [4]	composite z-score [5]	composite z-score [6]	composite z-score [7]	composite z-score [8]	composite z-score [9]	composite z-score [10]	composite z-score (Albumin (Bos taurus))	composite Z-score [11]	composite z-score [12]	composite z-score [13]	composite z-score [14]	composite z-score [15]	composite z-score [16]	composite z-score (Sam68 (KHDRBS1))	composite z-score [17]	composite z-score [18]
CCCC#C[Si](O[C@H](CC)c1cn(Cc2ccccc2)nn1)(C(C)C)C(C)C	1.29	-0.283	0.631	-0.0722	-0.337	0.0799	-0.153	-0.234	0.927	1.11	0.603	0.244 (inactive)	0.151	0.0263	0.365	0.855	-0.193	0.793	0.379	0.572
NCCCCCCNC(=O)[C@@H]1C[C@@H]2C(=O)N3CCC[C@H]3C(=O)N2[C@@H]1c1cccc(OCCO)c1	-0.0954	0.116	0.738	0.263	-0.334	-0.0286	-0.0035	-0.366	0.572	1.01	0.81	2.71 (inactive)	0.113	-0.15	0.709	0.729	1.02	0.462	1.16	1.14
COc1ccc(C(O)C2C=CC3C(=O)NC(=O)C3N2Nc2ccc(Cl)cc2Cl)c2ccccc12 (stereo not given)	0.795	-0.0178	-0.65	2.02	1.08	-0.181	-0.116	-1.02	0.693	1.17	0.678	0.309 (inactive)	0.0328	0.0856	0.602	1.94	0.709	0.35	-0.359	0.934
COc1cc(C(O)C2C=CC3C(=O)N(c4ccccc4)C(=O)C3N2Nc2ccccc2)cc(OC)c1OC (stereo not given)	1.46	-0.63	-0.0844	1.84	0.613	0.0472	0.551	1.66	1.6	1.9	0.993	0.328 (inactive)	0.416	-0.0742	0.573	2.89	0.496	1.31	-0.872	1.15
Cc1ccc(C(C)CC(O)C2C=CC3C(=O)N(C)C(=O)C3N2Nc2ccccc2)o1 (stereo not given)	1.4	-0.955	0.79	0.0895	-0.0452	-0.0057	-0.0769	-0.213	0.163	0.6	0.264	-0.288 (inactive)	0.318	-0.075	0.656	0.614	0.0421	1.3	0.122	0.617
C[C@]1(C(=O)O)c2ccccc2C(=O)N(Cc2cc(F)cc(C(F)(F)F)c2)[C@H]1c1ccc(CO)cc1	0.156	0.475	0.324	-0.16	-0.348	0.0044	-0.0035	-0.0446	-0.0131	-0.408	0.286	-0.228 (inactive)	-0.0126	-0.182	0.677	1.6	-0.276	0.0491	0.447	0.255
COc1ccc([Si](C)(C)[C@@H]2[C@@H](CC(=O)N(CCO)Cc3ccccc3)O[C@]3(C(=O)N(Cc4ccc(N5C(=O)c6cccc7cccc5c67)cc4)c4ccccc43)[C@H]2C)cc1	0.749	-4.47	0.495	0.553	0.822	-0.124	0.0725	0.189	0.762	2.24	-0.806	0.267 (inactive)	0.0496	-0.126	0.283	1.12	0.284	0.956	0.307	1.12
CCOC(=O)C[C@H]1[C@H](OC(=O)c2ccccc2-c2ccccc2)[C@@H](NC(=O)c2ccc3ccccc3c2)c2cc(OCCCO)ccc2N1C(=O)Cc1ccc(OC)cc1	-0.201	-1.6	0.23	0.115	0.0612	-0.0643	0.112	0.257	-0.0261	0.264	0.227	0.25 (inactive)	-0.186	-0.101	-0.165	0.14	0.232	-0.868	-0.341	-0.12
C=C(C)[C@@H]1CC=C(C(O)C2C=CC3C(=O)N(C)C(=O)C3N2Nc2ccc([N+](=O)[O-])cc2[N+](=O)[O-])CC1 (stereo not given in full)	1.45	-0.44	0.265	0.79	0.441	0.101	0.302	1.46	0.958	1.95	0.689	-0.37 (inactive)	0.407	0.158	0.583	2.5	0.005	1.29	0.722	1.14
COC(=O)[C@@]1(Cc2ccc(F)cc2)[C@H]2c3cc(C(=O)N(C)C)n(CCc4ccc(O)c(O)c4)c3C[C@H]2CN1C(=O)c1ccccc1	0.148	-1.78	-0.0362	0.584	0.813	0.183	-0.214	0.2	1.18	0.0055	0.508	0.964 (inactive)	0.0807	0.256	0.863	3.26	0.541	0.0409	-0.938	0.227
COC(=O)[C@@]1(Cc2ccccc2)[C@H]2c3cc(C(=O)N(C)C)n(Cc4ccc(C(F)(F)F)nc4)c3C[C@H]2CN1C(=O)c1ccccc1	1.49	-1.3	-0.287	1.9	1.14	0.223	0.941	2.05	1.91	0.82	0.463	-0.031 (inactive)	0.39	0.329	0.849	3.31	0.427	1.3	-0.43	0.715
